Measured values from PubChem BioAssay AID1662 (Broad Institute, 2009).
About 4,000 (1.3%) of roughly 300,000 compounds were called active. This is one part of a sample in which actives are shown more often than they occur.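 Rule for the calls: active = mean replicate score, as percent of positive control median, at least 50; inconclusive = mean below 50 but one replicate at or above 50; inactive = mean and every replicate below 50.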

Test: kanamycin survival loss of SKKanGAS strain – BacTiter-Glo luminescence, streptokinase expression inhibitor project, primary screen (AID 1662);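 note: strain carries kanamycin resistance gene driven by streptokinase promoter and grows in 40 µg/ml kanamycin; loss of luminescence reflects streptokinase promoter inhibition or plain growth inhibition; 0% = median of DMSO wells and 100% = positive control at its reference dose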
Settings: S. pyogenes SKKanGAS, kanamycin growth, 6 h, at 7.5 µM, hits give high values

Structure (SMILES) | inhibition
O=C(N/N=C/c1c(O)n(Cc2ccccc2)c(=O)[nH]c1=O)c1ccccc1 | 56.7% (active)
O=c1[nH]c(=O)n(Cc2ccccc2)c(O)c1/C=N/Nc1c(F)c(F)c(F)c(F)c1F | 6.55% (inactive)
CCCCn1c(=O)c(C(=O)Nc2ccccc2Cl)c(O)c2ccccc21 | -1.86% (inactive)
CCOP(=S)(OCC)SCOC(=O)NCC(=O)OC | 3.28% (inactive)
CCCCCn1c(=O)c(C(=O)NCc2ccccc2)c(O)c2ccccc21 | 86% (active)
O=C(N/N=C/c1c(O)n(C2CC2)c(=S)[nH]c1=O)c1ccccc1 | -1.33% (inactive)
O=[N+]([O-])c1ccc(C2C3C(c4ccccc4)=NC4(CCCCC4)N32)cc1 (stereo not given) | 4.96% (inactive)
COC(=O)C1=C(c2cc3ccccc3o2)C[C@@H]2CC[C@H]1N2C(=O)NC1CCCCC1 | 7.09% (inactive)
COc1ccccc1OC(=O)c1ccc(C)c(S(=O)(=O)N2CCOCC2)c1 | 3.63% (inactive)
COC(=O)N(c1ccc(OC)cc1)P1(=S)OCCC(C)O1 (stereo not given) | -2.38% (inactive)
CCCCCCCCCCCCn1ccc(=N)cc1 | 93.3% (active)
CCCCCn1c(=O)c(C(=O)NCc2ccccn2)c(O)c2ccccc21 | 6.78% (inactive)
O=C(Cc1ccccc1)N1CCN(C2CCCCCC2)CC1 | 4.36% (inactive)
CC1(C)C(c2ccccc2)=NC(c2cccnc2)=[N+]1[O-] | -22% (inactive)
Cc1cccc(NC(=O)OC2CN3CCC2CC3)c1 (stereo not given) | 0.418% (inactive)
